Read-out in test [1]: Tissue Factor, F3 (gene 2152)
Description: BSK_CASM3C_TissueFactor: BioMAP Diversity Plus: CASM3C Assay for Tissue Factor Biomarker Activity (AID 2283052).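 Further: cell surface tissue factor protein level read by ELISA.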 To be noted: primary human coronary artery smooth muscle cells; actives raise or lower the signal.

Read-out in test [2]: Interferon-gamma inducible Protein 10 (IP10), CXCL10 (gene 3627)
Description: BSK_hDFCGF_IP10: BioMAP Diversity Plus: hDFCGF Assay for Interferon-gamma inducible Protein 10 (IP10) Biomarker Activity (AID 2283053). To be noted: primary human foreskin fibroblasts; actives raise or lower the signal. The gist of the method: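 Primary human foreskin fibroblasts exposed to chemicals for 24 h. IP-10 measured by ELISA; changes fitted bidirectionally against DMSO baseline.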

Read-out in test [3]: Urokinase-type plasminogen activator receptor (uPAR), PLAUR (gene 5329)
Description: BSK_CASM3C_uPAR: BioMAP Diversity Plus: CASM3C Assay for Urokinase-type plasminogen activator receptor (uPAR) Biomarker Activity (AID 2283054).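 Further: cell-surface uPAR protein level quantified by ELISA.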 To be noted: primary human coronary artery smooth muscle cells; actives raise or lower the signal.

Read-out in test [4]: Vascular cell adhesion molecule 1 (VCAM1), VCAM1 (gene 7412)
In words: BSK_CASM3C_VCAM1: BioMAP Diversity Plus: CASM3C Assay for Vascular cell adhesion molecule 1 (VCAM1) Biomarker Activity (AID 2283055).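 Further: VCAM-1 protein level quantified by ELISA on the cells.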 To be noted: primary human coronary artery smooth muscle cells; actives raise or lower the signal.

Read-out in test [5]: Collagen III, COL3A1 (gene 1281)
Description: BSK_hDFCGF_CollagenIII: BioMAP Diversity Plus: hDFCGF Assay for Collagen III Biomarker Activity (AID 2283056). Conditions: primary human foreskin fibroblasts; actives raise or lower the signal. The gist of the method:
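hDFCGF primary human dermal fibroblasts; 24 h chemical exposure; collagen III by ELISA; bidirectional curve fit vs DMSO baseline (gain or loss of signal).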

Read-out in test [6]: Epidermal growth factor receptor (EGFR), EGFR (gene 1956)
Description: BSK_hDFCGF_EGFR: BioMAP Diversity Plus: hDFCGF Assay for Epidermal growth factor receptor (EGFR) Biomarker Activity (AID 2283057). Conditions: primary human foreskin fibroblasts; actives raise or lower the signal. The gist of the method:
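Primary human foreskin fibroblasts (hDFCGF system), sampled 24 h after dosing; EGFR quantified by ELISA. Bidirectional fit relative to DMSO baseline; SRB total-protein staining in parallel cultures for cytotoxicity.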

Read-out in test [7]: Interleukin-8 (IL8), CXCL8 (gene 3576)
Description: BSK_hDFCGF_IL8: BioMAP Diversity Plus: hDFCGF Assay for Interleukin-8 (IL8) Biomarker Activity (AID 2283058). Conditions: primary human foreskin fibroblasts; actives raise or lower the signal. In a few lines: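 ELISA read-out of IL-8 from primary human foreskin fibroblast cultures taken 24 h after dosing; values are bidirectional fits relative to DMSO vehicle.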

The nature of test [8]: BSK_hDFCGF_Proliferation: Cell Proliferation Assessment in the BioMAP Diversity Plus: hDFCGF Assay (AID 2283059).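 Further: curves fitted for both rise and fall of signal versus DMSO baseline.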 To be noted: primary human foreskin fibroblasts. The gist of the method: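 Sub-confluent human foreskin fibroblast cultures receive test chemical […]. Relative cell number is quantified by sulforhodamine B staining (0.1%, after 10% TCA fixation) at 560 nm, with bidirectional fitting referenced to DMSO.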

Read-out in test [9]: Macrophage colony-stimulating factor (MCSF), CSF1 (gene 1435)
In words: BSK_hDFCGF_MCSF: BioMAP Diversity Plus: hDFCGF Assay for Macrophage colony-stimulating factor (MCSF) Biomarker Activity (AID 2283060). Conditions: primary human foreskin fibroblasts; actives raise or lower the signal. The gist of the method: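 ELISA read-out of M-CSF in human dermal foreskin fibroblast cultures, 24 h after chemical dosing; gain or loss of signal fitted bidirectionally relative to DMSO baseline.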

A short description of test [10]: BSK_hDFCGF_SRB: Viability Assessment in the BioMAP Diversity Plus: hDFCGF Assay (AID 2283061).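 Further: cells exposed to compound for 24 h before the read.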 Conditions: primary human foreskin fibroblasts. The gist of the method: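 Primary human foreskin fibroblasts; 24 h post-dose; fixed 10% TCA, stained 0.1% SRB, A560 read; total protein as overt cytotoxicity measure; curves fit bidirectionally vs DMSO control.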
Read-out in test [11]: TIMP metallopeptidase inhibitor 1 (TIMP1), TIMP1 (gene 7076)
Description: BSK_hDFCGF_TIMP1: BioMAP Diversity Plus: hDFCGF Assay for TIMP metallopeptidase inhibitor 1 (TIMP1) Biomarker Activity (AID 2283062). Conditions: primary human foreskin fibroblasts; actives raise or lower the signal. In a few lines:
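ELISA readout of TIMP-1 from human dermal foreskin fibroblast cultures 24 h post-dosing. Curves were fitted in both directions against DMSO baseline, with SRB total-protein staining in parallel cultures as a cytotoxicity check.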

Read-out in test [12]: Monokine induced gamma interferon (MIG), CXCL9 (gene 4283)
Description: BSK_hDFCGF_MIG: BioMAP Diversity Plus: hDFCGF Assay for Monokine induced gamma interferon (MIG) Biomarker Activity (AID 2283063). Conditions: primary human foreskin fibroblasts; actives raise or lower the signal. The gist of the method: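 Fibroblasts (human foreskin, primary) dosed, 24 h, MIG by ELISA; fit bidirectional vs DMSO.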

Read-out in test [13]: Matrix Metallopeptidase 1 (MMP1), MMP1 (gene 4312)
In words: BSK_hDFCGF_MMP1: BioMAP Diversity Plus: hDFCGF Assay for Matrix Metallopeptidase 1 (MMP1) Biomarker Activity (AID 2283064). Conditions: primary human foreskin fibroblasts; actives raise or lower the signal. The gist of the method: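 Primary human foreskin fibroblasts in the hDFCGF system were dosed with test chemical, and MMP1 was measured by ELISA 24 h later. Values come from bidirectional curve fitting against the DMSO baseline.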

Read-out in test [14]: Vascular cell adhesion molecule 1 (VCAM1), VCAM1 (gene 7412)
Description: BSK_hDFCGF_VCAM1: BioMAP Diversity Plus: hDFCGF Assay for Vascular cell adhesion molecule 1 (VCAM1) Biomarker Activity (AID 2283065).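 On AC50: VCAM-1 protein level quantified by ELISA after 24 h chemical exposure.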 To be noted: primary human foreskin fibroblasts; actives raise or lower the signal. The gist of the method: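 ELISA read-out of VCAM-1 on human skin fibroblasts, 24 h post-dose; gain or loss of signal fitted bidirectionally against DMSO baseline.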

Read-out in test [15]: Plasminogen activator inhibitor-1 (PAI1), SERPINE1 (gene 5054)
In words: BSK_hDFCGF_PAI1: BioMAP Diversity Plus: hDFCGF Assay for Plasminogen activator inhibitor-1 (PAI1) Biomarker Activity (AID 2283066). Conditions: primary human foreskin fibroblasts; actives raise or lower the signal. In a few lines:
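Human foreskin fibroblast primary cells, 24 h chemical exposure; PAI-1 measured by ELISA. Bidirectional fitting relative to DMSO; parallel cultures stained with SRB for total protein to flag overt cytotoxicity.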

Read-out in test [16]: Intercellular Adhesion Molecule 1 (ICAM1), ICAM1 (gene 3383)
In words: BSK_KF3CT_ICAM1: BioMAP Diversity Plus: KF3CT Assay for Intercellular Adhesion Molecule 1 (ICAM1) Biomarker Activity (AID 2283067). To be noted: primary human keratinocytes with fibroblasts; actives raise or lower the signal. The gist of the method: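 ELISA readout of ICAM-1; KF3CT human skin co-culture (keratinocytes + foreskin fibroblasts), 24 h post-dose; gain/loss fit vs DMSO baseline.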

Read-out in test [17]: Interferon-gamma inducible Protein 10 (IP10), CXCL10 (gene 3627)
Description: BSK_KF3CT_IP10: BioMAP Diversity Plus: KF3CT Assay for Interferon-gamma inducible Protein 10 (IP10) Biomarker Activity (AID 2283068). Conditions: primary human keratinocytes with fibroblasts; actives raise or lower the signal. The gist of the method:
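ELISA read-out of IP-10 after 24 h chemical dosing of human skin primary co-culture (keratinocytes, foreskin fibroblasts). Gain or loss of signal relative to DMSO, bidirectional curve fit.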

The nature of test [18]: BSK_KF3CT_SRB: Viability Assessment in the BioMAP Diversity Plus: KF3CT Assay (AID 2283069).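 Further: total protein by sulforhodamine B staining as a cytotoxicity measure; read 24 h after compound addition.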 To be noted: primary human keratinocytes with fibroblasts. In a few lines: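 Human primary keratinocyte plus foreskin fibroblast co-culture exposed to chemicals for 24 h. Total protein measured by 0.1% sulforhodamine B staining after 10% TCA fixation, read at 560 nm; bidirectional fitting versus DMSO baseline.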

Read-out in test [19]: Interleukin-1 alpha (IL1a), IL1A (gene 3552)
Description: BSK_KF3CT_IL1a: BioMAP Diversity Plus: KF3CT Assay for Interleukin-1 alpha (IL1a) Biomarker Activity (AID 2283070). Conditions: primary human keratinocytes with fibroblasts; actives raise or lower the signal. The gist of the method: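 Human keratinocyte plus foreskin fibroblast primary co-culture, sampled 24 h after chemical dosing. IL-1a measured by ELISA; responses fitted bidirectionally against DMSO baseline (negative control), so gain or loss of signal both count.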

Where “and” joins values, the source holds several entries; their conditions need not be identical. Identical values can stand only once. Some structures have more than one record in an assay (separate samples or runs), and their calls can disagree. Calls of active or inactive are those of the source. How the source made its calls: active means hit-call score of the fitted dose curve at least 0.9, where 1 is the maximum; inactive means score below 0.9.

One may read the AC50 as the concentration at which the activity in the assay is half-maximal.

As to `CCCCCCC(C)OC(=O)COc1nc(F)c(Cl)c(N)c1Cl` (stereo unspecified), the outcome in test [1], in test [3], in test [6] and in test [17] was inactive. Further, the AC50 is 13.5 µM (active) in [2]; 32.8 µM (active) in [4]; 20 µM (active) in test [5]; 29.6 µM (active) in test [7]; 6.82 µM (active) in [8]; 13.8 µM (active) in test [9]. Also, the AC50 in test [10] is 14.9 µM (active); in test [11] it was 26 µM (active); in test [12], 15 µM (active); in test [13] it was 30.3 µM (active); in test [14] it was 13.4 µM (active); in test [15], 25.8 µM (active). The AC50 is 31.4 µM (active) in test [16], 30.4 µM (active) in test [18] and 33.3 µM (active) in [19].

`CC(C)CCCCCCc1ccc(O)cc1`: the AC50 is 26.9 µM (active) in test [1]; 9.75 µM (active) in test [2]; 31.8 µM (active) in test [3]; 33.8 µM (active) in test [4]; 9.95 µM (active) in [5]; 12.2 µM (active) in test [6]. Moreover, the AC50 in [7] was 11.7 µM (active); in [8], 7.24 µM (active); in test [9], 8.61 µM (active); in [10], 10.2 µM (active); in test [11], 11.9 µM (active); in test [12], 8.13 µM (active). For the same molecule, the AC50 in test [13] was 9.57 µM (active); in test [14], 9.07 µM (active); in test [15], 11.1 µM (active); in test [16] it was 7.58 µM (active); in [17], 9.35 µM (active); in test [18], 5.35 µM (active). Also, the AC50 in test [19] was 8.32 µM (active).

Take `N#CSCSc1nc2ccccc2s1`: the AC50 is 1.85 µM (active) in test [1]; 1.49 µM (active) and 227 nM (active) in [2]; 5.35 µM (active) and 30 µM (active) in test [3]; 6.34 µM (active) and 27.7 µM (active) in test [4]; 1.19 µM (active) and 424 nM (active) in test [5]; 2.01 µM (active) in test [6]. Moreover, the AC50 in [7] is 2.43 µM (active); in [8], 632 nM (active) and 148 nM (active); in test [9], 1.56 µM (active) and 1.28 µM (active); in [10] it was 1.08 µM (active) and 155 nM (active); in [11], 1.63 µM (active) and 148 nM (active); in [12] it was 1.67 µM (active) and 1.3 µM (active). In addition, the AC50 is 1.82 µM (active) and 1.61 µM (active) in test [13]; 1.37 µM (active) and 460 nM (active) in [14]; 1.72 µM (active) and 627 nM (active) in [15]; 7.09 µM (active) and 10.6 µM (active) in test [16]; 7.03 µM (active) and 11.6 µM (active) in [17]; 5.31 µM (active) in test [18]. Moreover, the AC50 in [19] was 7.76 µM (active) and 11.4 µM (active). Also, the result in [1], in test [6], in [7] and in test [18] was inactive.

For the molecule `CCNc1nc(N)nc(Cl)n1`, the outcome in test [1], in test [2], in [3], in test [4], in [5] and in [6] was inactive. For the same molecule, the outcome in test [7], in [8], in test [9], in [10], in test [11] and in test [12] was inactive. Moreover, the result in test [13], in test [14], in [15], in test [16], in [17] and in test [18] was inactive. In addition, the outcome in [19] was inactive.

Turning to `CCCCCOC(=O)COc1cc(N2C(=O)C3=C(CCCC3)C2=O)c(F)cc1Cl`, the result in [1], in test [3], in [6], in test [7], in test [10] and in [11] was inactive. The result in [13], in test [15], in [16], in test [18] and in [19] was inactive. The AC50 in [2] is 17.9 µM (active); in [4], 5.55 µM (active); in test [5] it was 15.4 µM (active); in test [8], 22.7 µM (active); in test [9] it was 20 µM (active); in [12], 4.64 µM (active). Moreover, the concentration at half-maximal activity (AC50) in test [14] was 14 µM (active); in test [17], 31.9 µM (active).

As for `CC(C)(c1ccc(O)cc1)c1ccc(O)cc1`, the outcome in test [1], in test [2], in test [3], in test [4], in test [5] and in test [6] was inactive. Moreover, the result in test [7], in [9], in test [10], in [11], in [12] and in test [13] was inactive. Further, the result in test [14], in [15], in test [16], in [17], in test [18] and in test [19] was inactive. Further, the AC50 in [2] is 14.4 µM (active); in test [5] it was 6.87 µM (active) and 25.7 µM (active); in [8] it was 26.2 µM (active) [middle of 4 runs]; in test [14], 8.38 µM (active).

The values above are taken from PubChem BioAssay (EPA / NIEHS).
